This note sets out measurements from PubChem BioAssay (EPA / NIEHS).

“And” between values parts separate entries of the source, which are not always exact repeats. Identical values can stand only once. The source made the active and inactive calls. The calls were made as follows: active = hit-call score of the fitted dose curve at least 0.9, where 1 is the maximum; inactive = score below 0.9.

Read-out in this assay: Monokine induced gamma interferon (MIG), CXCL9 (gene 4283)
Description: BSK_SAg_MIG: BioMAP Diversity Plus: SAg Assay for Monokine induced gamma interferon (MIG) Biomarker Activity (AID 2283092). As to conditions: primary human HUVEC with PBMC; actives raise or lower the signal. As to the method:
BSK_SAg is a cell-based, multiplexed-readout assay that uses umbilical vein endothelium and peripheral blood mononuclear cells, a human vascular primary cell co-culture, with measurements taken at 24 hours after chemical dosing in a 96-well plate.BSK_SAg_MIG is an assay component measured in the BSK_SAg assay. It measures MIG antibody related to regulation of gene expression using ELISA technology.Data from the assay component BSK_SAg_MIG was analyzed into 1 assay endpoint. This assay endpoint, BSK_SAg_MIG, was analyzed with bidirectional fitting relative to DMSO as the negative control and baseline of activity. Using a type of binding reporter, gain or loss-of-signal activity can be used to understand changes in the signaling as they relate to the gene CXCL9. Furthermore, this assay endpoint can be referred to as a primary readout, because this assay has produced multiple assay endpoints where this one serves a signaling function. To generalize the intended target to other relatable targets, this assay endpoint is annotated to the cytokine intended target family, where the subfamily is chemotactic factor.
The levels of cell surface (or secreted, indicated by the prefix "s") biomarker endpoints were measured by ELISA. Overt cytotoxicity to cells in confluent adherent cultures (all systems other than the BT system) was assessed by measuring total protein levels using sulforhodamine B (SRB) staining in parallel cultures at the time of biomarker measurements, indicated as SRB endpoints. For proliferation assays for adherent cell types, individual cell types are cultured at sub-confluence and relative cell numbers quantified by SRB staining at time points optimized for each system (48 h: 3C and CASM3C systems; 72 h: BT and HDF3CGF systems; 96 h: SAg system). SRB was performed by staining cells with 0.1% SRB after fixation with 10% TCA and reading wells at 560 nm.Viability and proliferation of PBMC (T cells) was quantified by Alamar Blue reduction for the SAg and BT systems. For PBMC viability (referred to as PBMC Cytotoxicity within the assay endpoint names), cells were plated (75,000/well in a 96-well plate) and then chemical samples added for 1 h before addition of activators, SEB and TSST-1 (20 ng/mL final concentration each). Cells were incubated for 90 h. Then, Alamar Blue (20 uL/well) (Invitrogen, Cat DAL1100) was added for 6 h, and the plates were read with a fluorescence microplate reader at 546/580 nm (excitation/emission). For PBMC proliferation, cells were plated and activated as above but incubated for only 16 h prior to addition of Alamar Blue. Plates were read after 6 h.
As for `COC(=O)/C=C\C(=O)OC`, the outcome was inactive.
`COc1cc(CNC(=O)CCCC/C=C/C(C)C)ccc1O`: the result was inactive.
On to `CN(C)Cc1cc(C(C)(C)C)c(O)c(C(C)(C)C)c1`, for which the result was inactive.
On the same count and under the same terms, the value for `COc1ccccc1Oc1c(NS(=O)(=O)c2ccc(C(C)(C)C)cc2)nc(-c2ncccn2)nc1OCCO` was “inactive”.
On to `CCCCCCCCCCC1CO1` (configuration not stated), for which the result was inactive.
What is called AC50 is the concentration giving half of the maximal activity seen. As for `O=[N+]([O-])c1cc(S(=O)(=O)Nc2ccccc2)ccc1Nc1ccccc1`, the AC50 was 34.1 µM (active) and 35.3 µM (active).
Take `CCC[Si](OC(C)=O)(OC(C)=O)OC(C)=O`: the result was inactive.
The same measure, in the same setting: the value for `CN(C)c1ccc(C(c2ccccc2)c2ccc(N(C)C)cc2)cc1` was “inactive”.
Same read-out and setting: the value for `CN(C)CCC(c1ccc(Cl)cc1)c1ccccn1` (configuration not stated) was “inactive”; that for `Sc1nc2ccccc2s1` was “inactive”; that for `CC(C)C1OCCN1CCOC(=O)NCCCCCCNC(=O)OCCN1CCOC1C(C)C` (configuration not stated) was “inactive”.
Still for that read-out and setting: the value for `C1CN(CCOCCN2CCOCC2)CCO1` was “inactive”; that for `CCCCC(CC)COC(=O)C=Cc1ccc(OC)cc1` (configuration not stated) was “inactive”.
As to `COc1ccc(C(=O)c2ccccc2O)c(O)c1`, the result was inactive.
On the same count and under the same terms, the value for `O=C(C(=O)c1ccccc1)c1ccccc1` was “inactive”.
Take `OC(C(F)(F)F)(C(F)(F)F)C(O)(C(F)(F)F)C(F)(F)F`: the AC50 is 50.6 µM (active) and 49.6 µM (active).
With `CC(C)CC(=O)CC(C)CC(C)C` (configuration not stated), the result was inactive.
`Cc1cc(-n2nc3ccc(Cl)cc3n2)c(O)c(C(C)(C)C)c1`: the outcome was inactive.
Same read-out and setting: the value for `Cc1c(C(N)=O)cc([N+](=O)[O-])cc1[N+](=O)[O-]` was “inactive”; that for `CC[N+](CC)(CC(=O)Nc1c(C)cccc1C)Cc1ccccc1` (tested in a mixture with another compound) was “inactive”.
Still for that read-out and setting: the value for `CCCCCCCCCC/C=C/C1CC(=O)OC1=O` (configuration not stated) was “inactive”.
Turning to `CCCCCCCCCCCCCCCCCC[N+](C)(C)C`, the half-maximal activity concentration (AC50) was 8.07 µM (active).
As to `CCCCCCC(O)CCCCCCCCCCC(=O)OC` (configuration not stated), the outcome was inactive.
The same measure, in the same setting: the value for `Oc1cccc2ccccc12` was “inactive”; that for `CCC(C)=NO` was “inactive”.
On the same count and under the same terms, the value for `CC[N+](CC)(CC(=O)Nc1c(C)cccc1C)Cc1ccccc1` was “inactive”.
Still for that read-out and setting: the value for `Cc1cccnc1` was “inactive”.
